Whole data set: some 33,000 sequences, median “E-score (-0.5 to 0.5)” near -0.012, cut for the highest 2% near 0.29. For the sample, the highest values were picked, then their nearest neighbours and some sequences at random.

The target in the assay is T1, Ybr033w (UniProt P38073).
T1 sequence: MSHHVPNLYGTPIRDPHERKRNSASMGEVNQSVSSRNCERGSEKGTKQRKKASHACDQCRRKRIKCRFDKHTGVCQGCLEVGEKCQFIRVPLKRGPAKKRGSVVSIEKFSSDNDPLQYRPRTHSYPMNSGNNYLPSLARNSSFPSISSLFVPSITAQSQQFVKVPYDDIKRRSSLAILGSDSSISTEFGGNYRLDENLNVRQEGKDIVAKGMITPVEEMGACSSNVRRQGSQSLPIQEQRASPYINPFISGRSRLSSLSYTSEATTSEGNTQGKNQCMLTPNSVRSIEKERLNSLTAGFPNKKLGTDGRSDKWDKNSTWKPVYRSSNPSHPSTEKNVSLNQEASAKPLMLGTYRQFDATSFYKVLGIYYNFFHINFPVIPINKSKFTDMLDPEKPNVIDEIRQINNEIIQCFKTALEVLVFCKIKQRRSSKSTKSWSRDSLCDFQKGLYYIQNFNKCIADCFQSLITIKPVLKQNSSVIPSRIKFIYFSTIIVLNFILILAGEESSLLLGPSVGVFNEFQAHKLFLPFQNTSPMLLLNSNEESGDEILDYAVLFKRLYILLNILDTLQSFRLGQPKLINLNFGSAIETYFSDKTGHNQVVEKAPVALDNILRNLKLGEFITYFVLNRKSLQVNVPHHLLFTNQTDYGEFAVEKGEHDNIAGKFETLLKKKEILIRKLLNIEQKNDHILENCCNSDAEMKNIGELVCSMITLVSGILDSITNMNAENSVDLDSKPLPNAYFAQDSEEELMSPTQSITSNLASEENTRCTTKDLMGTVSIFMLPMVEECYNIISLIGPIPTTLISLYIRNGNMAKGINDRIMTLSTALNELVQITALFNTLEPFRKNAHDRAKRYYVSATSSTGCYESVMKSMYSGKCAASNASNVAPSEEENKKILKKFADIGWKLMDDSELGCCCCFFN
Description: PBM E-score (8-mer binding enrichment) (E-score (-0.5 to 0.5)); higher = stronger / more preferred TF binding. The following applies: protein concentration: 200 nM; construct: GST-full length. How it is done:
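Universal 'all 10-mer' protein binding microarrays (Agilent AMADID 015681) probed with GST-tagged S. cerevisiae TFs (full-length or DBD) made by in vitro transcription/translation (PURExpress), about 100-200 nM. Bound TF was detected with fluorescent anti-GST. Each ungapped 8-mer (which stands for itself and its reverse complement) is scored by the PBM enrichment score (E-score), a modified Wilcoxon-Mann-Whitney statistic from -0.5 to +0.5, computed with the Universal PBM Analysis Suite. Scale: above 0.35 generally sequence-specific binding.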
Consider ATGCCTAC, for which the “PBM E-score” value came out at -0.0813.

Regarding ATTACTTA, the “PBM E-score” value amounted to 0.35.

As for GGGTGAGA, the “PBM E-score” value was -0.224.

For CGCCAGAA, the “PBM E-score” value is 0.043.

On to TAAATTTA, for which the “PBM E-score” value was determined as 0.289.

Consider AGCTTACT, for which the “PBM E-score” value stood at 0.0872.

With AAAAGTTG, the “PBM E-score” value is 0.133.

As for GAAAGTTC, the “PBM E-score” value is -0.0203.

Consider TAAAGTTA, for which the “PBM E-score” value came out at 0.358.

Take ATTCTTCC: the “PBM E-score” value worked out at 0.471.

As for ACCTTTTG, the “PBM E-score” value is -0.0505.

Consider CAAAAAAG, for which the “PBM E-score” value is 0.261.

For CGACGTAG, the “PBM E-score” value is -0.223.

Take TAAATATA: the “PBM E-score” value is 0.353.

Turning to GGAACAAC, the “PBM E-score” value is 0.454.

Take ATCTTGAA: the “PBM E-score” value is 0.187.

For the sequence GAAAGCCA, the “PBM E-score” value came out at -0.136.

For the sequence CCGGATTA, the “PBM E-score” value worked out at 0.34.

Consider ATCCACAC, for which the “PBM E-score” value was -0.00864.

With GATAAAGC, the “PBM E-score” value was 0.159.

On to AGCTCTGA, for which the “PBM E-score” value was -0.0863.

For the sequence AAAAAGCG, the “PBM E-score” value was determined as 0.112.

As to GATACTGA, the “PBM E-score” value amounted to 0.0886.

As to TTGTTAAA, the “PBM E-score” value was 0.0557.

As to AAAAATGA, the “PBM E-score” value was 0.233.

As for GAATAAGC, the “PBM E-score” value worked out at 0.189.

Consider ATATAAAA, for which the “PBM E-score” value is 0.242.

On to GGACGCGA, for which the “PBM E-score” value stood at -0.0773.

With ATTCTTCA, the “PBM E-score” value was 0.129.

On to AGGGAACA, for which the “PBM E-score” value is 0.249.

As for GGAATTCC, the “PBM E-score” value is -0.236.

For AACAAGTG, the “PBM E-score” value was 0.127.

Turning to AGGATCAA, the “PBM E-score” value worked out at 0.317.

GAATTACC: the “PBM E-score” value was 0.139.

For AATTCCGA, the “PBM E-score” value was 0.296.

In the case of AACAACTT, the “PBM E-score” value stood at 0.291.

Turning to CAAAGCTC, the “PBM E-score” value came out at -0.212.

For ATCCATAG, the “PBM E-score” value turned out to be -0.0877.

Consider CTTATATA, for which the “PBM E-score” value was 0.334.

In the case of CTGGCAGA, the “PBM E-score” value was determined as -0.00651.

Turning to ACGTTACT, the “PBM E-score” value is 0.0376.

Consider GAGTGAAA, for which the “PBM E-score” value was 0.129.

Take CTAGACAA: the “PBM E-score” value was -0.0833.

In the case of CTTATCCC, the “PBM E-score” value was -0.16.

As to AAATGTTA, the “PBM E-score” value amounted to 0.149.

Consider AGGATAAT, for which the “PBM E-score” value was 0.36.

As for ATTGAAAC, the “PBM E-score” value was determined as 0.164.

With AAATTAAA, the “PBM E-score” value worked out at 0.339.

On to CCTACCGC, for which the “PBM E-score” value turned out to be -0.292.

As for AGTCTCAC, the “PBM E-score” value was -0.0327.

As to CAGATAAA, the “PBM E-score” value was 0.194.

GCATCGAC: the “PBM E-score” value is -0.0951.

Take ATGGAATC: the “PBM E-score” value is 0.198.

As for CCATTTAG, the “PBM E-score” value came to -0.056.

On to TCGATACA, for which the “PBM E-score” value amounted to 0.298.

For ACCACGAG, the “PBM E-score” value was 0.0793.

On to GTGGATAA, for which the “PBM E-score” value is 0.169.

For CCGAAGTC, the “PBM E-score” value is -0.0348.

Consider GGTTCTAC, for which the “PBM E-score” value was found to be -0.0153.

Take ACGTATAC: the “PBM E-score” value was 0.181.

In the case of CTTTAATC, the “PBM E-score” value is 0.145.

As to AAATAGTT, the “PBM E-score” value was determined as 0.227.

As for GGGATAAC, the “PBM E-score” value is 0.00039.

With CGTTATGC, the “PBM E-score” value worked out at 0.0079.

Consider CGGGAATA, for which the “PBM E-score” value is 0.246.

In the case of AAGCTAAA, the “PBM E-score” value amounted to 0.107.

As for CTACAATA, the “PBM E-score” value was 0.164.

As to CACAGTCG, the “PBM E-score” value was -0.125.

As to AAAGTCTA, the “PBM E-score” value came out at -0.00319.

On to CAGCACTC, for which the “PBM E-score” value was 0.0472.

As for ATTAAAAC, the “PBM E-score” value was determined as 0.272.

For CGCGAGTC, the “PBM E-score” value came out at -0.0881.

As for TACCAATA, the “PBM E-score” value is 0.0786.

Turning to CGATAAAC, the “PBM E-score” value was -0.148.

In the case of ACCTTCCG, the “PBM E-score” value was -0.032.

With CGTTCTTA, the “PBM E-score” value was 0.0158.

For GCCGGAAA, the “PBM E-score” value stood at 0.302.

Take CGGCCATA: the “PBM E-score” value amounted to -0.17.

With ATTAAACA, the “PBM E-score” value was found to be 0.312.

For the sequence ATTTTTAG, the “PBM E-score” value stood at 0.179.

Consider CCTGTAGC, for which the “PBM E-score” value is -0.353.

In the case of AATATATA, the “PBM E-score” value stood at 0.277.

Take ATAATGGG: the “PBM E-score” value was 0.152.

With CAATGACG, the “PBM E-score” value came out at -0.158.

As for CAGGGAAC, the “PBM E-score” value was 0.0159.

Take CTAGAGAC: the “PBM E-score” value is -0.0751.

In the case of ATAATCTG, the “PBM E-score” value came out at 0.117.

As to AAACTCCG, the “PBM E-score” value was 0.17.

As for AGATACAA, the “PBM E-score” value turned out to be 0.292.

In the case of GAACTTCC, the “PBM E-score” value is 0.16.

Take ATTACTCA: the “PBM E-score” value is 0.296.

As to CCTTACCA, the “PBM E-score” value was determined as -0.00851.

Regarding AGTACAAA, the “PBM E-score” value is 0.114.

Consider AAGAATAG, for which the “PBM E-score” value was 0.204.

As to TTACAAAA, the “PBM E-score” value is 0.268.

On to ATAATCAG, for which the “PBM E-score” value is 0.092.

Turning to TAATAGAA, the “PBM E-score” value is 0.198.

Turning to GATTAACC, the “PBM E-score” value came to 0.195.

Take ACGGATCA: the “PBM E-score” value was 0.236.

Turning to CAATATAA, the “PBM E-score” value was 0.284.

Consider CGCCAGAG, for which the “PBM E-score” value was -0.045.

Consider CCTTTCTC, for which the “PBM E-score” value came to -0.11.

AATATCGG: the “PBM E-score” value is 0.198.

On to CATTCTAA, for which the “PBM E-score” value was 0.165.

Take ATGACAAT: the “PBM E-score” value came out at 0.293.

For the sequence CATCGAGC, the “PBM E-score” value stood at -0.0235.

As for AGGCTCAT, the “PBM E-score” value was -0.0489.

GGCCAATA: the “PBM E-score” value was -0.0498.

As for AGTGCTTA, the “PBM E-score” value stood at -0.00926.

For the sequence GAATATCA, the “PBM E-score” value came to 0.259.
